Assay outcomes: PubChem BioAssay, National Center for Advancing Translational Sciences (NCATS)
An excerpt weighted towards active compounds, which were near 14% of everything screened.
Pf growth 48h: P. falciparum growth inhibition at 48 hours (one generation); P. falciparum luciferase growth in erythrocytes, 48 h; Potency, µM (highest dose often 28.7 µM), for inactives: at the top dose activity change, negative = inhibition, actives largely listed as inhibitors; 310,000 tested, 5.9% active; note: potency is the fitted concentration of half-maximal effect
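In quantitative HTS format, infected erythrocytes bearing luciferase-reporter parasites were treated for a single generation at 37 C. Luminescence after adding detection reagent served as the growth measure.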
HCMV inh: inhibitors of human cytomegalovirus | HFF cells, HCMV-luciferase reporter, 72 h; active compounds read low | 410,000 tested, 4.5% active | activity change, negative = inhibition, % at 57.5 µM; in the data active = activity change below about -60%; inconclusive = no clear call, values can overlap the other calls; inactive = above about -39%
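Cell-based, HFFs, 1000 cells/well, 16 h 37C; cpds in DMSO + HCMV-luc, MOI 1 PFU/cell; 72 h 37C; OneGlo luminescence after 5 min RT; norm. to buffer vs Salinomycin 10uM.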
Sm TGR inh: blocks Schistosoma mansoni thioredoxin glutathione reductase; Potency, µM (top dose mostly 114 µM), for the others: at the top dose activity change, negative = inhibition, actives largely listed as inhibitors; purified TGR, DTNB reduction, TNB absorbance 405 nm; 360,000 tested, 3% active; note: potency is the fitted concentration of half-maximal effect; nearly all actives have a fitted effect of over 60% in size
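TGR 20 nM + NADPH 100 uM (dispensed conc.), cpd preinc 15 min RT; start with NADPH (500 uM addition) then DTNB (15 mM addition). Kinetic TNB absorbance, 405 nm filter. Four-parameter Hill fit across titration.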
FBPA Giardia inh: Giardia lamblia aldolase inhibition. Potency, µM (highest dose often 59.6 µM), for inactives: top-dose activity, negative = inhibition, hits mostly inhibitors. A8B2U2. purified Giardia FBPA. 290,000 tested, 0.71% active; note: potency is the fitted concentration of half-maximal effect; nearly all actives have a fitted effect of over 55% in size
Target sequence (A8B2U2 whole entry, looked up): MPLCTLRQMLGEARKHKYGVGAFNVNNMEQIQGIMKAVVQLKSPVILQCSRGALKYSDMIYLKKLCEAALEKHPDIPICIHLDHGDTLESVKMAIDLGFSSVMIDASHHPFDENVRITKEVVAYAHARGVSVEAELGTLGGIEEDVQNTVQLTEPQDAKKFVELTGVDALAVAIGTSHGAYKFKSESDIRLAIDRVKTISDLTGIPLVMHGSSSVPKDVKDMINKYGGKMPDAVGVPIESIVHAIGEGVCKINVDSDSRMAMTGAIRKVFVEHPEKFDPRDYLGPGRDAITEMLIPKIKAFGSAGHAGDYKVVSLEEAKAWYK
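Giardia FBPA (40 nM reagent) was preincubated 10 min at RT with compound (up to 57.5 uM final), then substrate plus GAPDH/TPI/NAD/arsenate coupling system with diaphorase/resazurin was added; resorufin fluorescence (525/598 nm) was read after 20 min.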
Pf growth 96h: inhibits malaria parasite growth, 96 h; P. falciparum luciferase reporter growth, 96 h; Potency, µM (doses to about 28.7 µM), without a hit: top-dose activity change, negative = inhibition, hits mostly inhibitors; 320,000 tested, 6.9% active; AID 504834; note: potency is the fitted concentration of half-maximal effect
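Parasite growth measured via integrated firefly luciferase reporter in P. falciparum. Infected erythrocytes at 2% hematocrit, 0.05% parasitemia final were treated 96 hours at 37 C under 5% CO2, and luminescence was read.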
* = called active by the depositor; ? = inconclusive; / = no result given; [ ] = another dose, or the depositor's remark. Unless noted, calls come from the whole dose curve; as a rule, active = well fitted curve in the direction sought with a large enough effect; inconclusive = small, poorly fitted or top-dose-only effect, or another doubt; inactive = no such curve, though single readings can be large; an effect the other way counts as inactive or inconclusive. % is set by controls: 0 for no effect and ±100 for the full control effect.

SMILES	Pf growth 48h	HCMV inh	Sm TGR inh	FBPA Giardia inh	Pf growth 96h
COc1ccc(-c2csc(NC(=O)c3ccoc3C)n2)cc1	56%	?	3%	-9%	18%
O=C(/C=C/c1ccccc1)N/C(=C\c1ccco1)C(=O)NCCO	57%	29	-28%	1%	?
Cc1cc(OC2CCCCC2)nc(NCc2ccccc2)n1	?	-1	7%	5%	5.2µM*
Cc1noc(C(=O)Nc2cc(Cl)ccc2O)c1Cl	5.2µM*	30	13%	9%	19%
CCOC(=O)C1CCCN(C(=O)Cn2ncn3c(cc4sc(CC)cc43)c2=O)C1 (centres undefined)	/	?	6%	/	/
O=C(Cn1nc(Cl)nc1Cl)c1ccc([N+](=O)[O-])cc1	13µM*	-15	?	1%	2.9µM*
c1ccc(-n2c(SCc3nc(-c4cccs4)no3)nnc2-c2ccco2)cc1	?	-40	45µM*	-30%	0%
CC(Nc1nc(N2CCN(S(C)(=O)=O)CC2)nc2ccccc12)c1ccccc1 (centres undefined)	7.4µM*	63	-2%	1%	?
CCc1ccc(-c2cc(C(=O)N/N=C/c3c[nH]c4ccccc34)[nH]n2)cc1	28%	0	8%	-1%	13%
CC(C)(C)n1ncc(Oc2ccccc2[N+](=O)[O-])c(Cl)c1=O	-25%	-28	-4%	-1%	-5%
CN(Cc1ccc(C(C)(C)C)cc1)C(=O)C1CCN(C(=O)Nc2ccccc2)CC1	10µM*	-22	0%	/	13µM*
CCC(=O)N1Cc2cc(C(=O)Nc3nccs3)nc(-c3cccc(-c4ccccc4OC)c3)c2[C@@H]1CCO	/	-8	/	/	/
CC(C)C(=O)N1CCCC1(C)C(=O)Nc1ccc(-n2cccc2)cc1 (centres undefined)	/	-1	/	/	/
OCCCCNCc1ccc(OCc2ccc(Cl)cc2Cl)cc1	13µM*	-15	6%	-1%	15µM*
CCCCC1(c2ccc(F)cc2)NC(=O)N(CC(=O)N2CCN(C(=O)c3ccco3)CC2)C1=O (centres undefined)	-14%	-1	-3%	1%	6.6µM*
O=C(CNC(=O)c1cc(Cl)cc([N+](=O)[O-])c1)NC1CC1	/	27	/	/	/
COC(=O)c1ccc(/C=C2\SC(=S)N(CCCC(=O)N3CCOCC3)C2=O)cc1	/	-11	/	/	/
CCc1ccc(C(=O)c2cn(CC(=O)Nc3ccc(C)c(C)c3)c3ccccc3c2=O)cc1	/	-4	-14%	/	/
C=CCN(c1cccc(C(F)(F)F)c1)S(=O)(=O)c1cccc(C(=O)OCC(=O)NC)c1	?	-24	-10%	0%	12µM*
COc1cc2c(cc1OC)C(c1c(O)n(CCc3ccccc3)c(=S)[nH]c1=O)NCC2 (centres undefined)	0%	-64*	1%	5%	6%
COc1ccccc1Nc1nc(C)cc(C)n1	1%	-2	-23%	3%	?
CN(C(=O)C1CCCN(c2ncnc3c2nc2n3CCCCC2)C1)c1cccc(Cl)c1 (centres undefined)	2.9µM*	9	6%	/	-3%
CCn1c(CC(=O)Nc2ccccc2Cl)nnc1SCC(=O)NC1CCCC1	13%	16	4%	1%	-4%
C=CCOc1ccccc1CN1CCC(Oc2ccc(C(=O)N3CCCCC3)cc2)CC1	37%	-12	0%	-8%	10µM*
COc1ccc(-n2cc(-c3ccccc3)c3c(=O)[nH]cnc32)cc1	-25%	20	-3%	0%	10µM*
SMILES	Pf growth 48h	HCMV inh	Sm TGR inh	FBPA Giardia inh	Pf growth 96h
COc1ccc(OC)c(C2C(C(=O)N3CCCCC3)=C(C)Nc3nc4ccccc4n32)c1 (centres undefined)	/	7	7%	/	/
C/C(=C\c1cccc(Cl)c1Cl)C(=O)c1c(C)cc(C)[nH]c1=O	0%	-12	1%	-1%	19µM*
COc1cccc(-c2nnc(SCC3CNC(=O)O3)n2-c2ccc(Cl)cc2)c1 (centres undefined)	-7%	-101*	-5%	9%	?
CCOC(=O)C1CCN(c2nnc(N3CCCC3=O)s2)CC1	58%	-3	6%	-1%	0.83µM*
Cc1ccc(OCC(=O)NNC(=S)NC(=O)C2CCCCC2)c(C)c1	1%	/	1%	/	?
Cc1ccc(CNC(=O)Cn2c3ncccc3c(=O)n2-c2ccccc2)cc1	/	-1	5%	/	/
O=C(O)C1=C(CSc2nnnn2CS(=O)(=O)O)CS[C@@H]2[C@H](NC(=O)[C@H](O)c3ccccc3)C(=O)N12	-9%	/	/	/	4%
CC(C)(C)c1cc(CN2CCCCC2)cc(C(C)(C)C)c1O	-10%	30	45µM*	?	/
Cc1nnc(N2CCN(c3ccccc3)CC2)c2c1nnn2Cc1ccc(F)cc1	/	4	-3%	/	/
COc1cccc(NC(=O)N2CCc3nc(Nc4ccc(C(C)C)cc4)ncc3C2)c1	/	-69*	/	/	/
CCOC(=O)C1=C(COC(=O)CNS(=O)(=O)c2ccc(NC(C)=O)cc2)NC(=O)NC1C (centres undefined)	/	-13	/	/	/
COCCN1C(=O)Cc2c1nc(N)c1c(N)nc(N3CCN(c4ccc(F)cc4)CC3)c(C#N)c21	7.4µM*	?	-6%	-29%	?
CN1CCN(Cc2nc3ccccc3c(=O)n2Cc2nc(-c3ccc4ccccc4c3)cs2)CC1	12µM*	-76*	-4%	-3%	?
COc1ccc(CNC(=O)c2cccc3c(-c4cccc(C(N)=O)c4)coc23)cc1OC	/	-94*	/	/	/
Nc1[nH]c(C(=O)c2ccccc2)c(-c2cccc3ccccc23)c1C(=O)NCc1ccccc1	/	-8	/	/	/
O=C(/C=C/c1ccc2c(c1)OCO2)c1cccs1	/	/	/	-17%	/
COc1ccc(-c2nnc(SCC(=O)c3ccc(NC(C)=O)cc3)o2)cc1OC	/	27	2%	/	/
COC(=O)CCCC1=CC2=CC(=O)C(C)(OC(=O)c3cccs3)C(=O)C2=CN1C1CCCC1 (centres undefined)	?	3	-33%	?	?
O=C(Nc1ccc(F)cc1)/C(=C1/CCCCCN1)[N+](=O)[O-]	5%	-37	5%	6%	0%
COc1ccc(/C=C2\CCc3ccccc3C2=O)cc1OC	59%	?	-14%	-2%	129%
COC(=O)c1sccc1NC(=O)/C=C/c1ccc(Cl)cc1	120%	225	?	6%	13µM*
Cc1ccccc1C(=O)Nc1c(C(=O)N(CCN(C)C)Cc2ccco2)oc2ccccc12	?	-30	-28%	0%	43%
